# Compound activity from PubChem.
# HT1080NT lethal: qHTS for induction of synthetic lethality in tumor cells producing 2HG: qHTS for the HT-1080-NT fibrosarcoma cell line; HT-1080-NT fibrosarcoma viability, CellTiter-Glo ATP luminescence, 48 h; hit rate 1.6% among 360,000; Potency, µM (highest dose often 46.1 µM), inactives show at the top dose activity, negative = less viability, usual class: cytotoxic;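 further: NT is the 2HG producing partner of a matched IDH1 knockdown line; potency means the concentration at half of the fitted maximal effect; 0% = DMSO-treated cells and -100% = media-only wells without cells; nearly all actives have a fitted effect of over 55% in size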
#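 Toxicity toward the 2HG-producing NT line was scored as %Activity, normalised to DMSO and no-cell wells, from CellTiter-Glo luminescence after 48 hours' treatment.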
# TDP1 cell CPT: qHTS for Inhibitors of human tyrosyl-DNA phosphodiesterase 1 (TDP1): qHTS in cells in presence of CPT; chicken DT40 Tdp1-/-;hTDP1 cells + 20 nM CPT, ATP luminescence, 48 h; Potency, µM (doses to about 46.2 µM), for inactives: top-dose activity change, negative = growth inhibition, hits mostly inhibitors; hit rate 12% among 420,000; further: potency means the concentration at half of the fitted maximal effect; nearly all actives have a fitted effect of over 55% in size
#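 Cell growth measured by CellTiter-Glo luminescence after a minimum 48 h, 37 C compound exposure with 20 nM CPT in Tdp1-knockout DT40 cells stably expressing hTDP1, seeded 400/well; qHTS titration format.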
# DT40 TDP1 no CPT: qHTS for Inhibitors of human tyrosyl-DNA phosphodiesterase 1 (TDP1): qHTS in cells in absence of CPT | hit rate 15% among 420,000 | DT40 Tdp1-/- hTDP1 cells, no CPT, ATP luminescence, 48 h | Potency, µM (highest dose often 46.2 µM), for inactives: at the highest dose activity change, negative = growth inhibition, hits mostly inhibitors | AID 686978, 2013; further: potency means the concentration at half of the fitted maximal effect; nearly all actives have a fitted effect of over 55% in size
#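 Chicken DT40 Tdp1-/- cells stably complemented with human TDP1 were seeded at 400 cells/well with DMSO in place of 20 nM camptothecin. After compound pinning, cells grew at least 48 hr at 37 °C; viability read by CellTiter-Glo luminescence.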
# HT1080 IDH1KD tx: qHTS for induction of synthetic lethality in tumor cells producing 2HG: qHTS for the HT-1080-IDH1KD cell line. HT-1080 IDH1 knockdown viability, ATP luminescence, 48 h. Potency, µM (highest dose often 46.1 µM), for inactives: top-dose activity, negative = toxicity, usual class: cytotoxic. hit rate 2% among 360,000;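 further: potency means the concentration at half of the fitted maximal effect; 0% = DMSO wells and -100% = cell-free medium wells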
#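 Knockdown cells (IDH1KD HT-1080) received compounds 2 h after plating at 750 cells/well and were kept 48 h at 37 °C in 5% FBS RPMI. A CellTiter-Glo luminescence read gave % activity for curve fitting.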
# IL1B secr inh: qHTS for Inhibitors of Inflammasome Signaling: IL-1-beta AlphaLISA Primary Screen; THP-1 LPS/ATP IL-1B secretion, AlphaLISA, 16 h; stronger effect = lower value; activity change, % at 57.5 µM; hit rate 4.7% among 360,000; AID 743279, 2014; in the data active means activity change below about -50%; inconclusive means mostly about -30% to -49%
#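 Secreted IL-1B measured by AlphaLISA bead assay after 16 h compound exposure of THP-1 cells; compounds (final up to 57.5 uM) added 1 h before LPS (250 ng/mL) and ATP (1.25 mM) stimulation; lower signal means less secretion.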
# Numbers without * were called inactive; i = inactive; ? = inconclusive; / = no result shown; [ ] = dose if it differs, or a comment. Sampled rows, rich in hits. Any-hit rate of the full collection: about 19%. Unless noted, the call rests on the fitted dose curve; in most records, active means well fitted curve in the direction sought with a large enough effect; inconclusive means small, poorly fitted or top-dose-only effect, or another doubt; inactive means no such curve, though single readings can be large; an effect the other way counts as inactive or inconclusive. Unless noted, on the % scale 0 is the no-effect control and ±100 the full control effect.
SMILES,HT1080NT lethal,TDP1 cell CPT,DT40 TDP1 no CPT,HT1080 IDH1KD tx,IL1B secr inh
Cc1nccn1CCC(=O)NC1CCCc2c1cnn2-c1ccc(C(C)(C)C)cc1 (stereo unspecified),?,-66%,?,-25%,?
Cc1cc2c(C)cc(=O)[nH]c2cc1NC(=O)CCl,?,5.2µM*,2.3µM*,?,-96*
CC1(C(=O)NS(=O)(=O)C2CC2)CCCN(C(=O)c2ccccc2OC(F)(F)F)C1 (stereo unspecified),22%,?,9.2µM*,11%,12
C[C@@H]1CCCCO[C@@H](CN(C)Cc2ccc(Cl)c(Cl)c2)[C@@H](C)CN([C@H](C)CO)C(=O)c2cc(NC(=O)Nc3ccccc3)ccc2O1,?,23µM*,21µM*,?,?
O=C(c1[nH]c(C(F)(F)F)nc1-c1ccccc1)N1CCN(c2ccc(C(F)(F)F)cn2)CC1,-8%,-25%,?,-12%,24
CN(C)/C=N/NC(=O)c1ccccc1,2%,-4%,19%,?,12
COC(=O)Oc1ccc(/C=C/C(=O)OC(C)C)cc1OC(=O)OC,-13%,?,9.2µM*,1%,5
Cc1ccccc1OCC(=O)Nc1ccc(S(=O)(=O)Nc2ncccn2)cc1,/,-18%,-13%,/,/
O=C1CN(C(=O)c2ccccc2Cl)c2ccccc2N1,-20%,4%,?,-14%,-6
O=c1cc(O)c2c(=O)n(Cc3ccccc3)c3ccccc3c2o1,-15%,?,23µM*,-24%,26
O=C(Cc1cccs1)N1CCN(S(=O)(=O)c2ccc(F)c(F)c2)CC1,2%[9.24 µM],8%,9%,-1%,0
Cc1ccc(-c2c3c(nc4sc(C(N)=O)c(N)c24)CCCC3)o1,-2%,-5%,-24%,-8%,-25
CC(=O)NC(c1cccc(F)c1)c1nc(-c2cccc(C(C)C)c2)cs1 (stereo unspecified),-23%,26µM*,21µM*,-20%,-19
CCOc1cc(-c2nnc(SCC(=O)NCc3ccccc3)nc2-c2ccc(OC)c(OCC)c2)ccc1OC,/,5.8µM*,3.3µM*,/,/
CCNC(=O)Nc1cc(S(=O)(=O)Nc2ccc(OC)cc2)ccc1N1CCOCC1,-18%,2.3µM*,0.73µM*,-13%,-14
COc1cccc(N2C(=O)CN(Cc3cc(OC)c(OC)c(OC)c3)C2=S)c1,1%,-3%,21µM*,2%,27
COc1ccc(C(C)NC(=O)Cc2cccs2)cc1 (stereo unspecified),7%,10%,-18%,1%,3
O=C(Nc1cccc(Cl)c1N1CCOCC1)c1ccc(Br)o1,-1%,10µM*,10µM*,-2%,-2
N=c1c2c(ncn1CCCO)Oc1ccc3ccccc3c1C2c1ccccc1 (stereo unspecified),?,?,?,?,-56*
CCn1c(SCC(=O)c2[nH]c(C)c(C(C)=O)c2C)nnc1-c1cccs1,-2%,?,18µM*,-10%,0
COc1cccc(-n2c(SC)nnc2C2CCN(Cc3nc4ccccc4s3)CC2)c1,/,3%[9.04 µM],?,/,/
CC1CCN(C(=O)CSc2ccc(-c3cccnc3)nn2)CC1,5%,?,-18%,23%,i
CC(C)c1ccc(NC(=S)NN(c2ccccc2)c2ccccc2)cc1,-11%,13µM*,26µM*,-9%,-22
COc1ccc(N2CCN(Cc3nc(N)nc(Nc4ccccc4OC)n3)CC2)cc1,5%,?,?,4%,?
Cc1ccccc1CN(C)C(=O)CNC(=O)c1ccc2ccccc2c1,10%,-9%,-18%,-1%,-12
SMILES,HT1080NT lethal,TDP1 cell CPT,DT40 TDP1 no CPT,HT1080 IDH1KD tx,IL1B secr inh
N#C/C(=C\c1ccc(O)c(O)c1)C(=O)NCCCc1ccccc1,?,?,4.1µM*,?,-5
Cc1cccc(-c2c3c(=O)n(C)c(=O)n(C)c3cn2C2CCCCC2)c1,-12%,?,16µM*,-1%,-1
COC(=O)[C@@]1(Cc2ccccc2)[C@H]2C(=O)N(C)C(=O)[C@H]2[C@H]2CN=C(SCc3ccc(Cl)cc3)N21,-9%,13µM*,12µM*,-3%,0
O=C(CSc1nnc(-c2ccncc2)n1-c1ccccc1)Nc1ccc(Br)cc1,/,7%,-9%,/,/
Cc1[nH]ccc(=O)c1OCc1ccccc1,-2%,1%,-7%,1%,14
Cc1cc(SCC(=O)N2c3ccccc3NC(=O)CC2C)nc2ccccc12 (stereo unspecified),-6%,?,16µM*,-1%,-9
COc1ccc(-c2cc(=O)c3c(OC(C)=O)cc(OC(C)=O)cc3o2)cc1,/,7%,?,/,/
Cc1nn(-c2ccccc2)c(C)c1/C=N/NC(=O)CSc1nnc(-c2ccccc2)n1-c1ccc(Cl)cc1,1%,?,26µM*,-16%,?
COCCNC(=O)CCn1c(=O)oc2ccccc21,24%,-7%,-15%,18%,-5
O=c1[nH]c(CSc2nnc(Cc3ccccc3)o2)nc2ccccc12,?,-19%,?,?,8
CCCCCCCCCCCCCCCC[N+](C)(C)CCl,-11%,1.8µM*,2.3µM*,-30%,-92*
Cc1nc2c(-c3ccc(F)cc3)c(C)nn2c(C)c1CCC(=O)NCc1ccc(Cl)cc1,/,-10%,-30%,/,/
O=C(CN1C(=O)c2cccnc2Oc2ccc(Cl)cc21)NC1CCCC1,-7%,-16%,15µM*,-2%,-7
CCOC(=O)c1c(NC(=O)CSc2nnc(C)s2)sc2c1CCC(CC)C2 (stereo unspecified),2%,-20%,?,-9%,-12
CN1CCN(S(=O)(=O)c2ccc(SCCOc3ccc(Cl)cc3)nc2)CC1,2%,-89%,16µM*,-1%,?
CC(C)(C)CC(=O)N1CCN(Cc2ccc3c(c2)OCO3)CC1,4%,-5%,-19%,9%,-7
COc1ccc(-c2nc(Cn3c(SCc4ccc(F)cc4)nc4ccncc43)c(C)o2)cc1OC,23µM*,?,21µM*,?,-20
CC1CC(=O)Nc2ccccc2N1C(=O)CSc1ncnc2sccc12 (stereo unspecified),1%,13%,5%,9%,4
